Compounds with a hit are over-represented: about 3.2% of the library has one in this group of screens.
VDR inhibitor = Inhibitors of the vitamin D receptor (VDR): qHTS. 400,000 compounds, 0.93% hits. VDR-SRC2-3 peptide fluorescence polarization, 2 h. Potency, µM, usual class: inhibitors
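VDR–SRC2-3 interaction, FP format. Cmpds 23 nl via pintool, brief spin, 2 h ambient incubation.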
USP2a inh = qHTS Assay for Inhibitors of Ubiquitin-specific Protease USP2a Using CHOP2 as the Reporter; Ubiquitin carboxyl-terminal hydrolase 2 (Homo sapiens), O75604; USP2 core, Ub-CHOP2 coupled fluorogenic reporter, 485/531; Potency, µM (highest dose often 38.3 µM), usual class: inhibitors; 330,000 compounds, 0.01% hits; AID 463254, 2010
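Cell-free coupled assay: 10nM USP2 core preincubated 30min RT with compound in Tris-HCl pH 8.0/CaCl2/CHAPS buffer, then 25nM Ub-CHOP2 and 25nM reporter substrate; fluorescence (Ex 485/Em 531) read after 60min RT, normalized to NEM inhibition, concentration-response curves fitted.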
GALK inhibitor = qHTS Assay for Inhibitors of Human Galactokinase (GALK). P51570. Purified GALK, Kinase-Glo residual ATP luminescence. Potency, µM (titrated, usually from 57.5 µM), most hits filed as inhibitors. 270,000 compounds, 0.007% hits. AID 1868, 2009
Target sequence (P51570 whole entry, looked up): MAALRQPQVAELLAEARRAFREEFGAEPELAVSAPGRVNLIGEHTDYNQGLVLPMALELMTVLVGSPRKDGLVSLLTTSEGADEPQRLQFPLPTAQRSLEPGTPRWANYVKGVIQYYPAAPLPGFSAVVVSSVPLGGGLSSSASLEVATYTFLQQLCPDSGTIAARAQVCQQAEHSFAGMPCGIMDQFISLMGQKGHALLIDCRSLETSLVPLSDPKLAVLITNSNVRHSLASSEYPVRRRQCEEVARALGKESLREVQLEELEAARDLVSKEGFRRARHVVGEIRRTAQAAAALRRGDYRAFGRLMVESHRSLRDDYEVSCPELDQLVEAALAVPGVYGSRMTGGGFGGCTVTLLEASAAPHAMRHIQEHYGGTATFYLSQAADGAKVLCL
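Kinase-Glo Plus luminescence measured ATP left after a 1 h room-temperature reaction. The reaction used 5 nM GALK, 100 uM galactose and 35 uM ATP at pH 8.0 (20 mM HEPES, 5 mM MgCl2, 60 mM NaCl, 1 mM DTT, 0.01% BSA).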
USP1-UAF1 inh = Inhibitors of USP1/UAF1: Primary Screen. Ubiquitin carboxyl-terminal hydrolase 1 (Homo sapiens), O94782. recombinant USP1/UAF1, Ub-Rhodamine cleavage fluorescence. Potency, µM (titrated, usually from 57.1 µM), hits mostly inhibitors. 390,000 compounds, 0.23% hits. AID 743255, 2014; also: nearly all actives have a fitted effect of over 60% in size
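In this screen, compounds sit with the deubiquitinase complex (1nM) for 15 min at room temperature before Ub-Rho is added at 150nM final. Fluorescence rise is then followed for 6 reads every 60 seconds.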
Coupling enz = qHTS Assay for Inhibitors of Fructose-1,6-bisphosphate Aldolase from Giardia Lamblia: Coupling assay counterscreen. activity change, negative = inhibition, % at 58.2 µM, hits read low. AID 2472, 2010. coupling enzyme system counterscreen, AmpLite Red fluorescence. 290,000 compounds, 0.67% hits; in the data active = activity change below about -30%
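Coupling enzymes only (glyceraldehyde-3-phosphate) + compound, at 57.5 uM final, 10 min RT; add substrate/coupling/AmpLite Red mix, 20 min RT; fluorescence ex 525/em 598 nm. Actives flag coupling-system interference.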
PLK1 PBD block = qHTS for Inhibitors of PLK1-PDB (polo-like kinase 1 - polo-box domain): Primary Screen; 360,000 compounds, 2.8% hits; Potency, µM, hits mostly inhibitors; Serine/threonine-protein kinase PLK1 (Homo sapiens), P53350; AID 720504, 2013; Plk1 PBD binding of FITC phosphopeptide, fluorescence polarization; also: series mostly up to about 57 µM; nearly all actives have a fitted effect of over 65% in size
Large screens that a line does not name were inactive. Unless noted, calls follow the shape of the dose curve; as a rule, active = well fitted curve in the direction sought with a large enough effect; inconclusive = small, poorly fitted or top-dose-only effect, or another doubt; inactive = no such curve, though single readings can be large; an effect the other way counts as inactive or inconclusive.

Clc1cc(Cl)c2nc(N3CCCCC3)sc2c1	PLK1 PBD block 23.8µM
COc1ccc(N2CCN(C(=O)Cc3ccc(OC)c(OC)c3)CC2)cc1	VDR inhibitor inconclusive, PLK1 PBD block 24µM
COc1ccc(CNc2cccc3[nH]c(C(F)(F)F)nc23)cc1	none
O=S(=O)(c1ccc(F)cc1)c1snnc1-c1ccccc1	Coupling enz -30
COc1ccc(C2C=C(C34CC5CC(CC(C5)C3)C4)NC(=S)N2)cc1 (stereo unspecified)	VDR inhibitor inconclusive, PLK1 PBD block 12µM
Cc1ccccc1NC(=O)CN1C(=O)CSc2ccc(S(=O)(=O)N3CCCC3)cc21	none
O=c1[nH]nc(CNc2ccc(OC(F)(F)F)cc2)c2ccccc12	none
O=C(COc1ccccc1)OCc1cc(=O)n2nc(C3CC3)sc2n1	USP1-UAF1 inh inconclusive (no result: USP2a inh, GALK inhibitor, Coupling enz, PLK1 PBD block)
Cc1ccc(C(=O)CSc2nnc(-c3ccco3)n2C)cc1	VDR inhibitor 50µM, PLK1 PBD block 6µM
CN(C)c1ccc(NC(=O)c2ccc(N3CCOCC3)nc2)cc1	VDR inhibitor 79µM (no result: Coupling enz)
N#C/C(=C\c1cccs1)C(=O)NCc1ccccc1	VDR inhibitor 45µM, PLK1 PBD block 3.4µM
Cc1ccc(Cc2ccc(C(=O)NNC(N)=S)o2)cc1	PLK1 PBD block 27µM
CC1CCN(C(=O)Cn2c(=O)n(CCc3ccccc3)c(=O)c3ccccc32)CC1	none
Cc1nc(Nc2nc3c(c(=O)[nH]2)CCC3)nc2ccccc12	none (no result: USP2a inh, GALK inhibitor, Coupling enz)
O=C(CN(C1CCCCC1)S(=O)(=O)c1ccc(Br)cc1)NCc1cccnc1	none
COC(=O)c1c(NC(=O)C(C)(C)C)sc2c1C(C(=O)OC)CC2 (stereo unspecified)	none (no result: Coupling enz)
COc1ccc(C(=O)NNC(=S)NC(=O)c2ccc(OC)cc2)cc1	none
CSc1ncccc1C(=O)Nc1ccc(OC(F)(F)F)cc1	PLK1 PBD block 34µM
O=C1C(Cl)=C(NCCCO)C(=O)c2ccccc21	USP1-UAF1 inh inconclusive, Coupling enz -38
CCc1ccccc1N(C)C(=O)c1cn(-c2cccc(OC)c2)c(=O)c2ccccc12	none (no result: USP2a inh, GALK inhibitor, Coupling enz, PLK1 PBD block)
c1cnc2ccc3ncccc3c2c1	none
COc1nccnc1NS(=O)(=O)c1ccc(NC(=S)NC(=O)c2ccccc2)cc1	none
CCc1nnc(NC(=O)c2ccc(S(C)(=O)=O)cc2)s1	VDR inhibitor 20µM, PLK1 PBD block 9.5µM
COc1cc(CC(=O)O)c([N+](=O)[O-])cc1OC	none
O=C(/C=C/c1ccc2c(c1)OCO2)c1ccccn1	VDR inhibitor 79.4µM, USP1-UAF1 inh inconclusive
CC(C)(C)Cc1nnc(NC(=O)Cc2cccs2)s1	PLK1 PBD block 19µM
CN(CC(=O)Nc1ccccc1Cl)CC(=O)Nc1ccccc1[N+](=O)[O-]	none
CS(=O)(=O)c1ccc(NS(=O)(=O)c2ccc(Cl)c(C(=O)NC3=NCCS3)c2)cc1	none (no result: GALK inhibitor, Coupling enz)
Cc1c(NC(=O)CSc2ccccc2F)c(=O)n(-c2ccccc2)n1C	none
CCCC(=O)C1=C(c2ccccc2)C(C#N)(C#N)C(C#N)=C1N	VDR inhibitor inconclusive, PLK1 PBD block 7.52µM
CC(=O)Nc1ccc(NC(=O)c2ccc(-c3ccccc3Cl)o2)cc1	none (no result: GALK inhibitor, Coupling enz)

Bioassay records (PubChem)
